# In PubChem BioAssay (NCATS):
# Records with an inconclusive call do not appear. Values without a mark were called inactive. Activity calls are given as the source filed them. Calls follow the shape of the dose curve; as a rule, active = well fitted activation curve with a large enough effect; inconclusive = small, poorly fitted or top-dose-only effect; inactive = no such curve, though single readings can be large or run the other way.
# Experiment: qHTS for Activators of Parkin Expression: LOPAC Validation Assay (FLuc Reporter) (AID 720573;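 as to activation: 0% = DMSO and 100% = positive control compounds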)
# Conditions: Cell line, PRKN promoter firefly luciferase reporter; series mostly up to 46.1 µM; activation: at the top concentration
# Source text: Parkin is an E3 ubiquitin ligase localized in the cytosol of cells expressed in many tissues, including brain, skeletal muscle, heart and liver tissues. One hour after stress induction by mitochondrial uncouplers (which mimic mitochondria damage by decreasing the mitochondrial inner membrane electrochemical gradient that is used to produce ATP), Parkin translocates from the cytosol to mitochondria in many cultured cell types, including neurons and HeLa cells. Administration of other mitochondrial poisons, such as Paraquat and azide in cells lacking mitochondrial DNA (mtDNA), induces Parkin translocation to mitochondria. […] It was proposed that Parkin (together with Pink1) mediates a mitochondrial quality control pathway to maintain organelle population fidelity by removing damaged mitochondria. Understanding the normal physiologic role of Parkin (and Pink1) may uncover novel treatment strategies for sporadic Parkinson's disease patients with mutation in these genes.
# A cell based qHTS in 1536 well format was developed assess modulation of Parkin expression using a neuronal cell line that stably expresses a stably expresses a luminescent coincidence reporter (FLuc and NLuc reporters) behind the Parkin promoter. The LOPAC library is used to validate the assay for quantitative high-throughput screening. The data herein reports the signal from the FLuc reporter. An increase in this signal = activation of Parkin expression. For this assay , a positive control normalized signal increase corresponding to a high quality qHTS curve class in both luminescent channels is the desired outcome for this assay.
# NIH Chemical Genomics Center [NCGC]
# NIH Molecular Libraries Probe Centers Network [MLPCN]
# Assay Submitter (PI): Richard Youle, National Institute of Neurological Disorders and Strokes (NINDS), NIH
# [1] Narendra, D., et al., Parkin is recruited selectively to impaired mitochondria and promotes their autophagy. J Cell Biol, 2008. 183(5): p. 795-803.
# [2] Suen, D.F., et al., Parkin overexpression selects against a deleterious mtDNA mutation in heteroplasmic cybrid cells. Proc Natl Acad Sci U S A, 2010. […] 11835-40.
# [3] Cheng K, Inglese J. A coincedence reporter-gene system for high-throughput screening. Nat Methods. 2012: 9(10);937
# Five microliters (1,500 cells/well) of the Parkin coincidence reporter cells were seeded to 1536 well assay plates (Greiner Catalog # 789173-F) and incubated at 37 C, 5% CO2 for 24 hours. Compounds (23 nL) were pinned using the Kalypsys robotic system equipped with 1536 pin head adaptor in 7-point dose response. The assay plates were incubated for additional 24 hr at 37 C, 5% CO2 followed by a volume reduction in each well to 2 uL using an automated plate washer/aspirator. Following the volume reduction,2 uL of FLuc detection reagent and plates were incubated for 10 minutes at room temperature. The FLuc luminescence signal was obtained using the PerkinElmer ViewLux plate imager and then 2 uL of NanoLuc detection reagent was added to the plates. After another 10 minute incubation, NanoLuc signal was obtained using the PerkinElmer ViewLux plate imager as before. Data from each channel was normalized to DMSO (neutral control) and the positive control compounds (100%).
# Potency is read from the fitted curve at half-maximal effect.
SMILES,activation,Potency
CNCC[C@H](Oc1ccc(C(F)(F)F)cc1)c1ccccc1,-13.4%,–
C=CC(=O)c1ccc(CCCCCC)cc1,4.54%,–
CCNC(=O)[C@H]1O[C@@H](n2cnc3c(N)nc(NCCc4ccc(CCC(=O)O)cc4)nc32)[C@H](O)[C@@H]1O,-9.82%,–
O=C1O/C(=C/Br)CCC1c1cccc2ccccc12 (stereo not given),-49.1%,–
CC12C(=O)OC(=O)C1(C)C1CCC2O1 (stereo not given),-48%,–
Nc1nc(SCc2ccc([N+](=O)[O-])cc2)c2ncn([C@@H]3O[C@H](CO)[C@@H](O)[C@H]3O)c2n1,-10.3%,–
CCCn1c(=O)c2[nH]c(-c3ccc(OCC(=O)NCCN)cc3)nc2n(CCC)c1=O,-2.61%,–
CN(C)c1nc(N)c(C(=O)N=C(N)N)nc1Cl,-6.18%,–
C[N+]1(C)C2CC(OC(=O)[C@H](CO)c3ccccc3)CC1C1OC12 (stereo not given in full),–,inactive
Nc1ncnc2c1c(I)cn2[C@@H]1C[C@H](N)[C@@H](O)[C@H]1O,–,20.6 µM (active)
Cc1ccc(S(=O)(=O)/C=C/C#N)cc1,-49%,–
Cn1c(=O)c2[nH]c(-c3ccccc3)nc2n(C)c1=O,-5.42%,–
Clc1ccc(N2CCN(Cc3c[nH]c4ncccc34)CC2)cc1,-10.2%,–
OC[C@H]1O[C@@H](n2cnc3c(NC4CCCCC4)ncnc32)[C@H](O)[C@@H]1O,-3.39%,–
NC(CCCP(=O)(O)O)C(=O)O (stereo not given),1.61%,–
O=C(O)c1cc([N+](=O)[O-])ccc1NCCCc1ccccc1,12.8%,–
O=C(O)CC1CC(c2ccccc2)=NO1 (stereo not given),2.44%,–
CN1[C@@H](CC(=O)c2ccccc2)CCC[C@H]1C[C@H](O)c1ccccc1,-2.44%,–
CCCCC/C=C\CC(O)/C=C/c1cccc(CC(O)CCCCO)n1 (stereo not given),-12.1%,–
Nc1nc(Cl)nc2c1ncn2[C@@H]1O[C@H](COP(=O)(O)OP(=O)(O)OP(=O)(O)O)[C@@H](O)[C@H]1O,-11.1%,–

SMILES,activation,Potency
N[C@@H](CC(=O)O)C(=O)O,-11.1%,–
O=C(O)/C=C/C(O)c1ccc(Cl)cc1 (stereo not given),26.6%,–
O=C(c1ccc(Cl)cc1)N1CCN(c2ccc([N+](=O)[O-])c3ncccc23)CC1,-16.4%,–
N.N.N.N.N.N.N.N.N.N.N.N.N.N.O.O.[Ru+4].[Ru+5].[Ru+5],-31.4%,–
CCCCN1CCC(n2c(=O)[nH]c3ccccc32)CC1,-2.86%,–
CO/N=C(\C(=O)N[C@@H]1C(=O)N2C(C(=O)O)=C(COC(C)=O)CS[C@H]12)c1csc(N)n1,-1.57%,–
CNC(=O)[C@H]1O[C@@H](n2cnc3c(NCc4cccc(I)c4)ncnc32)[C@H](O)[C@@H]1O,-5.81%,–
CCCC1(C)C(C#N)(C#N)C1(C#N)C#N,-49.1%,–
O=[N+]([O-])c1ccc2c(c1)S(=O)(=O)C=C2,-48.5%,–
O=c1[nH]c2cc([N+](=O)[O-])c([N+](=O)[O-])cc2[nH]c1=O,-2.02%,–
CNC(=O)[C@H]1O[C@@H](n2cnc3c(NCc4ccc(N)cc4)ncnc32)[C@H](O)[C@@H]1O,-6.99%,–
NC[C@H]1O[C@@H](n2cnc3c(N)ncnc32)[C@H](O)[C@@H]1O,-7.69%,–
N=C(N)SCCc1ccc(CCSC(=N)N)cc1,18%,–
CCc1c(C(=O)NCCc2ccc(N3CCCCC3)cc2)[nH]c2ccc(Cl)cc12,-5.2%,–
CC1OC1P(=O)(O)O (stereo not given),3.12%,–
CCCCCCCCCCCCCCCC(=O)NCC(COP(=O)([O-])OCC[N+](C)(C)C)OCC (stereo not given),1.58%,–
NC(N)=NC(=O)c1nc(Cl)c(N2CCCCCC2)nc1N,12.2%,–
O=C(O)CC1CCCc2ccccc2C1O (stereo not given),2.17%,–
C[N+]1(C)CCC(OC(=O)C(c2ccccc2)c2ccccc2)CC1,-3.09%,–
Cn1ncc(S(=O)(=O)Cc2ccccc2)c(Br)c1=O,-47.2%,–
